# Measurements published in PubChem BioAssay AID504339 (National Center for Advancing Translational Sciences (NCATS), 2011).
# Among all 390,000 compounds or so, about 17,000 (4.4%) were called active. About 8% were inconclusive and are not listed. Calls follow the shape of the dose curve; as a rule, active = well fitted inhibition curve with a large enough effect; inconclusive = small, poorly fitted or top-dose-only effect; inactive = no such curve, though single readings can be large or run the other way. What follows is part of a selection rich in actives, with near analogues and random picks from the rest. Entries that show only a call come without a potency.
# Target: Lysine-specific demethylase 4A (Homo sapiens) (UniProt O75164)
# Experiment: qHTS Assay for Inhibitors of JMJD2A-Tudor Domain; also: nearly all actives have a fitted effect of over 50% in size
# Conditions: AlphaScreen JMJD2A-Tudor / H3K4me3 peptide binding; series mostly up to 114 µM
# Potency is read from the fitted curve at half-maximal effect.
# Sequence of Lysine-specific demethylase 4A (Homo sapiens) (O75164 whole entry, looked up, the tested form may be a part): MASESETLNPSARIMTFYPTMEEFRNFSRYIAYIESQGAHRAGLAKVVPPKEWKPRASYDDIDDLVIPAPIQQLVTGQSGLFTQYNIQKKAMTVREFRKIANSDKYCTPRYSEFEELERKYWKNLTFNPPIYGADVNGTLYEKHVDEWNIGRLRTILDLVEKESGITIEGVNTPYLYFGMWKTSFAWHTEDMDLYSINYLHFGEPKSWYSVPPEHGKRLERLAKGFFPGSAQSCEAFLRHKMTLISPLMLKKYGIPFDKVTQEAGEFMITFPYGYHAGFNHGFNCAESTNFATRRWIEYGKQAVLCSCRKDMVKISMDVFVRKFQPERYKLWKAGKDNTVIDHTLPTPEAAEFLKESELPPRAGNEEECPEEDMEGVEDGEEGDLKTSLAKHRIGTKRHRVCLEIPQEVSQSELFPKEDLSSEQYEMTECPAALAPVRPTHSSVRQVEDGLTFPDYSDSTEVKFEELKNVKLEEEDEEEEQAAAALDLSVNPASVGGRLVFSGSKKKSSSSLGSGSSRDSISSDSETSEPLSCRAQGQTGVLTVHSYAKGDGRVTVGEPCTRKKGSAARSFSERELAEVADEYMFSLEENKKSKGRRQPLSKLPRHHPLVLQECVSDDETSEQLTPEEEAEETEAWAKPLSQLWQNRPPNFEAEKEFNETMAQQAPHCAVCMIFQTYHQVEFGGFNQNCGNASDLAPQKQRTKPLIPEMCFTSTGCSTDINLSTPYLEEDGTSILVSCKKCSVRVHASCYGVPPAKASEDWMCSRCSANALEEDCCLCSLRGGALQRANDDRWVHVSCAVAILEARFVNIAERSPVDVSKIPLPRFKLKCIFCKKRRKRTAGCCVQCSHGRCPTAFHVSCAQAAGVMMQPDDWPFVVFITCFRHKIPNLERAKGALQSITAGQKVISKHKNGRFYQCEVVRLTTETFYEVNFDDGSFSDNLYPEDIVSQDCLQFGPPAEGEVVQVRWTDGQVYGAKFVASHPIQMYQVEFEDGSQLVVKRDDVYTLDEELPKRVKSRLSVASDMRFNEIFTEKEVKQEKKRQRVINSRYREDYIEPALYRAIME
row,SMILES,Potency
1,Cc1ccc2oc3c(c(=O)c2c1)C(c1ccc(O)cc1)N(Cc1ccc2c(c1)OCO2)C3=O (centres undefined),inactive
2,COc1cc(NC(=O)c2noc3c2CSc2ccccc2-3)cc(OC)c1OC,inactive
3,CCn1c2ccccc2c2cc(NC(=O)CNC)ccc21,1 µM (active)
4,COc1cccc2cc(-c3nc(Cl)c4c5c(sc4n3)CC(C)CC5)c(=O)oc12 (centres undefined),inactive
5,Cc1csc(Nc2ccc(Cl)cc2)[n+]1-c1ccc(Cl)cc1,14.1 µM (active)
6,O=C(Nc1ccccc1)O/N=C1\CCCCC1c1ccc([N+](=O)[O-])cc1[N+](=O)[O-] (centres undefined),inactive
7,COc1ccc(-c2nc(S(=O)(=O)c3ccccc3)c(N3CCCCC3)o2)cc1,inactive
8,Fc1ccc(CN2CCc3nc(Nc4ccccc4)ncc3C2)cc1F,inactive
9,Cc1ccc(C(=O)Nc2ccc(OCc3cc(=O)n4c(C)csc4n3)cc2)cc1,inactive
10,COc1ccc(N2C(=O)CC(SC(C)C)C2=O)cc1 (centres undefined),inactive
11,CC(Sc1nnc(COc2ccccc2)n1-c1ccccc1)C(=O)O (centres undefined),inactive
12,Cc1ccc(NC(=O)C2CCCN2C(=O)OCc2ccccc2)cc1C (centres undefined),inactive
13,CCc1cc2c(cc(C(=O)OC)n2Cc2nc(-c3ccc(C)cc3)oc2C)s1,inactive
14,CC[C@H](C)[C@@H](C(=O)N1CCNCC1)n1cc([C@@H](N)Cc2ccc(O)cc2)nn1,inactive
15,CC(C)c1ccc(NS(=O)(=O)c2ccc3[nH]cc(C(=O)NC4CCCC4)c(=O)c3c2)cc1,inactive
16,Cc1ccc(C)c(S(=O)(=O)c2nnn3c2nc(N2CCOCC2)c2sccc23)c1,inactive
17,CC(C)OC(=O)c1ccc(NCc2cc(O)ccc2O)cc1Cl,10 µM (active)
18,COc1ccc(N2CCC(N3CCN(C)C(CCO)C3)CC2)cc1 (centres undefined),inactive
19,CCOC(=O)c1c(SCC(=O)Nc2cccc(C)c2C)nc(=O)[nH]c1C,inactive
20,COc1ccc(Cc2nnc(NC(=O)Cc3cccs3)s2)cc1,28.2 µM (active)

row,SMILES,Potency
1,Cc1cccc(NC(=O)CSc2nc(-c3ccco3)cc(C(F)(F)F)n2)c1C,inactive
2,C=CCOc1cccc(CNn2cn[nH]c2=S)c1,22.4 µM (active)
3,CCOc1ccc(-c2n[nH]c(=S)n2/N=C/c2cc3c(cc2[N+](=O)[O-])OCO3)cc1,17.8 µM (active)
4,O=C(C1CC1)N1CCc2cc(Br)cc(S(=O)(=O)N3CCN(c4ccccc4F)CC3)c21,inactive
5,COc1ccccc1C1=Nc2cccc3cccc(c23)N1,50.1 µM (active)
6,COc1ccc(-c2nc(CN3CCC(C(=O)NCCN(CC(C)C)CC(C)C)CC3)c(C)o2)cc1OC,inactive
7,COc1ccccc1-c1cc(C(F)(F)F)nc(S(=O)(=O)CCCC(=O)Nc2ccc(F)cc2F)n1,inactive
8,CCOC(=O)c1sc(NC(=O)CSc2nc(C)cc(C(F)(F)F)n2)c(C#N)c1C,50.1 µM (active)
9,CCCn1ccc2c(OCC(=O)NCc3ccc(F)cc3)cccc2c1=O,inactive
10,COc1ccc(NC(=O)COCc2cc(-c3ccco3)on2)cc1,inactive
11,CCn1c(SCC(=O)NC2CCCC2)nnc1-c1ccoc1C,inactive
12,Cc1cc(C)cc(C(=O)N2CCN=C2SCc2ccc([N+](=O)[O-])cc2)c1,inactive
13,COc1ccc(-c2nc(SCC(=O)N3CCCC3)n[nH]2)cc1,inactive
14,CCOc1ccc(CNC(=O)c2cc(-c3ccc(Cl)s3)nc3ccccc23)cc1,inactive
15,Cc1ccc2nc(COc3cccc(NC(=O)c4ccccc4Cl)c3)cc(=O)n2c1,inactive
16,CCCNC(=O)C(CC)n1nc(CC)n2c(cc3oc(C)cc32)c1=O (centres undefined),inactive
17,O=C(Nc1cccc(-c2nnc(-c3ccccc3)o2)c1)C1CCCO1 (centres undefined),inactive
18,CCN(C(=O)Cc1nc(N)n[nH]1)C1(C(=O)Nc2ccccc2)CCCCC1,100 µM (active)
19,COc1ccc(-c2cc(=O)oc3cc(OCC(=O)N[C@@H](Cc4c[nH]c5ccccc45)C(=O)O)ccc23)cc1,inactive
20,CCNCCC(=O)N1c2ccccc2Sc2ccc(NC(=O)OCC)cc21,inactive

row,SMILES,Potency
1,COc1cc2[nH]c(=O)n(Cc3ccc(C(=O)NCc4ccc(C)cc4)cc3)c(=O)c2cc1OC,inactive
2,COCCNC(=O)c1ccc2c(c1)N=C(C)c1cc(C)ccc1S2,inactive
3,CCOc1cc(C=NNC(=O)CCCC(=O)NN=Cc2ccc(O)c(OCC)c2)ccc1O,inactive
4,Cc1ccc(NC(=O)CN2C(=O)CC(C)Sc3ccccc32)c(C)c1 (centres undefined),inactive
5,COc1ccccc1N1CCN(C2C(=O)c3ccccc3N2C(C)=O)CC1 (centres undefined),inactive
6,Cc1ccc(NC(=O)COC(=O)CCc2nc3ccccc3n2-c2ccccc2)c(C)c1,inactive
7,COc1ccc(C2=NC(c3ccncc3)=Nc3ccc(Br)cc3N2)cc1,44.7 µM (active)
8,CC1CN(C(=O)N2CCC(C(=O)NCc3ccco3)CC2)c2cc(Cl)ccc2O1 (centres undefined),inactive
9,CCCN(CCC)CCNC(=O)Cn1cnc2sc(C)c(S(=O)(=O)N3CCC(C)CC3)c2c1=O,inactive
10,COc1c(Cl)cc(Cl)cc1C(=O)Nc1cccc2cccnc12,inactive
11,CCOc1ccc(S(=O)(=O)N(CC(=O)NCCSCc2ccc(C)cc2)c2ccccc2)cc1,inactive
12,CC(C)OP(=O)(OC(C)C)C(Nc1ccccc1)c1cccc([N+](=O)[O-])c1 (centres undefined),inactive
13,Cc1ccc(CCNC(=O)c2ccc3c(c2)N(Cc2cc(C)ccc2C)C(=O)c2ccccc2S3=O)cc1 (centres undefined),inactive
14,O=S(=O)(c1ccc2nc(NCc3ccccc3Cl)ccc2c1)N1CCCCC1,inactive
15,COc1ccccc1N1CCN(C(CNC(=O)C(=O)NCc2ccc(C)cc2)c2cccnc2)CC1 (centres undefined),inactive
16,CC1=C(C(=O)OCc2ccc(C)cc2)C(c2c(Cl)cccc2Cl)CC(=O)N1 (centres undefined),inactive
17,NNC(=O)CSc1nnc(-c2ccccc2)n1-c1ccccc1,inactive
18,CCN1CCN(C(C(=O)NC2CCCC2)c2cc3c(cc2[N+](=O)[O-])OCO3)CC1 (centres undefined),inactive
19,COc1ccc(-n2c(-c3ccc(OC)c(OC)c3)n[nH]c2=S)cc1,1.26 µM (active)
